Reference: PubChem BioAssay (EPA / NIEHS)
Calls of active or inactive are those of the source. Rule for the calls: active = hit-call score of the fitted dose curve at least 0.9, where 1 is the maximum; inactive = score below 0.9.

Key:
[1] = ATG_ISRE_CIS: Attagene CIS-FACTORIAL HepG2 Assay for human Interferon Regulatory Factor 1 (IRF1) binding to an Interferon-Stimulated Response Element (ISRE) (AID 2282948); settings: HepG2 ISRE cis-reporter (Attagene), mRNA transcription readout; actives raise or lower the signal
How it was run: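 Multiplexed mRNA reporter readout in human liver HepG2 cells: cis-element-driven reporters transfected, compound added for 24 h, transcripts amplified, fluorescently labelled and sized by capillary electrophoresis; curve fitting bidirectional against DMSO.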

[2] = ATG_M_32_CIS: Attagene CIS-FACTORIAL HepG2 Assay for M32 Transcription Factor (Internal Marker) (AID 2282949); settings: HepG2 Attagene cis-factorial M32 reporter, mRNA; actives raise or lower the signal;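 note: background control marker of the multiplexed CIS panel rather than a real target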
How it was run: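 HepG2 human liver cells transiently transfected with cis-promoter-driven multiple reporter transcription units, dosed 24 h. Reporter mRNA quantified by RT-PCR, FAM-labelled primer extension, HpaI digest and capillary electrophoresis; bidirectional fit versus DMSO baseline.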

[3] = ATG_M_06_CIS: Attagene CIS-FACTORIAL HepG2 Assay for M06 Transcription Factor (Internal Marker) (AID 2282950); settings: HepG2 Attagene CIS-FACTORIAL M06 internal marker reporter; actives raise or lower the signal
How it was run: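 Terse: HepG2, transient MRTU transfection (FuGene 6), 24 h dosing; total RNA, oligo(dT) RT, PCR, FAM label, HpaI cut, capillary electrophoresis; bidirectional fit vs DMSO baseline; background-control endpoint.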

[4] = target: Hypoxia-inducible factor 1-alpha (Homo sapiens) (UniProt Q16665); assay: ATG_HIF1a_CIS: Attagene CIS-FACTORIAL HepG2 Assay for human Hypoxia Inducible Factor 1 (HIF1A) (AID 2282951); settings: HepG2 Attagene cis-factorial HIF1a reporter transcription; actives raise or lower the signal
How it was run: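 After 24 h chemical exposure of reporter-transfected HepG2 cells, reporter cDNA was PCR-amplified, labelled by 6-FAM primer extension (2 min 95 C, 20 s 68 C, 10 min 72 C), HpaI-cut (2 h, 37 C) and analysed by CE.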

[5] = target: Heat shock factor protein 1 (Homo sapiens) (UniProt Q00613); assay: ATG_HSE_CIS: Attagene CIS-FACTORIAL HepG2 Assay for human Heat Shock Transcription Factor 1 (HSE) (AID 2282953); settings: HepG2 HSE cis-reporter, Attagene RNA transcription; actives raise or lower the signal
How it was run: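 Read-out: fluorescence of reporter-specific RT-PCR fragments separated by capillary electrophoresis. HepG2 carrying transfected cis-element reporter units; 24 h dosing; activity fitted in both directions relative to DMSO baseline.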

[6] = ATG_MRE_CIS: Attagene CIS-FACTORIAL HepG2 Assay for human Metal Responsive Element (MRE) (AID 2282954); settings: HepG2 MRE cis-reporter transcription, Attagene multiplex; actives raise or lower the signal
How it was run: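 Measured here is mRNA induction from an MRE cis-element reporter in HepG2 after 24 h, quantified by fluorescence of labelled RT-PCR products on capillary electrophoresis; gain- and loss-of-signal fits use DMSO as baseline.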

[7] = ATG_PBREM_CIS: Attagene CIS-FACTORIAL HepG2 Assay for human Phenobarbital-responsive Enhancer Module (PBREM) (AID 2282955); settings: HepG2 PBREM cis-reporter, Attagene multiplexed transcription; actives raise or lower the signal
How it was run: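 Measures endogenous factor action on a phenobarbital-responsive enhancer module. HepG2 transiently carrying cis reporters, 24 h treatment, mRNA read-out by RT-PCR plus capillary electrophoresis.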

[8] = target: Paired box protein Pax-6 (Homo sapiens) (UniProt P26367); assay: ATG_Pax6_CIS: Attagene CIS-FACTORIAL HepG2 Assay for human Paired Box 6 (PAX6) (AID 2282956); settings: HepG2 CIS-FACTORIAL PAX6 reporter transcription, RNA readout; actives raise or lower the signal
How it was run: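 Fluorescent RT-PCR products separated by capillary electrophoresis report PAX6-linked promoter mRNA in HepG2 cells 24 h post-dose. Curves fitted bidirectionally, DMSO as negative control.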

[9] = ATG_PXRE_CIS: Attagene CIS-FACTORIAL HepG2 Assay for human Pregnane X Receptor Element (PXRE) (AID 2282957); settings: HepG2 Attagene CIS-FACTORIAL PXRE reporter, mRNA; actives raise or lower the signal
How it was run: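 Using HepG2 transfected with multiple reporter transcription units, endogenous factor-driven transcription was scored as reporter mRNA after 24 h exposure.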

[10] = ATG_PPRE_CIS: Attagene CIS-FACTORIAL HepG2 Assay for human Peroxisome Proliferator-activated Response Element (PPRE) (AID 2282958); settings: HepG2 PPRE cis-element reporter, Attagene transcription factor profiling; actives raise or lower the signal
How it was run: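 PPRE activity in HepG2: transient cis-reporter transfection, 24 h compound incubation, reporter mRNA by RT-PCR and CE fluorescence; gain/loss fitted against DMSO.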

[11] = ATG_Sox_CIS: Attagene CIS-FACTORIAL HepG2 Assay for human SRY-box transcription factor (SOX) (AID 2282960); settings: HepG2 Attagene cis-factorial SOX reporter, mRNA; actives raise or lower the signal
How it was run: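 HepG2, cis reporter units, 24 h exposure. Reporter mRNA: RT-PCR → FAM labelling → HpaI → CE fluorescence. Bidirectional fit vs DMSO.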

[12] = target: Transcription factor Sp1 (Homo sapiens) (UniProt P08047); assay: ATG_Sp1_CIS: Attagene CIS-FACTORIAL HepG2 Assay for human Specificity Protein 1 (Sp1) (AID 2282961); settings: HepG2 Sp1 cis-reporter transcription, actives raise or lower the signal
How it was run: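 Liver-derived HepG2 cells, cis-element reporter library, 24 h treatment; RNA isolated, cDNA amplified with reporter-specific primers, FAM-labeled fragments sized on capillary analyzer. DMSO baseline, bidirectional curve fit.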

[13] = ATG_SREBP_CIS: Attagene CIS-FACTORIAL HepG2 Assay for human Sterol Regulatory Element Binding (SREBP) (AID 2282962); settings: HepG2 Attagene cis-factorial SREBP reporter, mRNA; actives raise or lower the signal
How it was run: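 Endogenous factor activity is measured in HepG2 through multiplexed reporter units under cis-element control. Following a 24 h incubation, reporter transcripts are reverse-transcribed, PCR-amplified and sized by capillary electrophoresis; activity is fitted in both directions relative to DMSO.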

[14] = target: Signal transducer and activator of transcription 3 (Homo sapiens) (UniProt P40763); assay: ATG_STAT3_CIS: Attagene CIS-FACTORIAL HepG2 Assay for human Signal Transducer and Activator of Transcription 3 (STAT3) (AID 2282963); settings: HepG2, Attagene cis-factorial STAT3 reporter transcription; actives raise or lower the signal
How it was run: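 Fluorescence intensity of 6-FAM-labelled reporter fragments, separated by capillary electrophoresis after RT-PCR, gave the signal. Cells were HepG2 transfected with cis-element reporter units and treated 24 h; fitting was bidirectional relative to DMSO.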

[15] = ATG_TCF_b_cat_CIS: Attagene CIS-FACTORIAL HepG2 Assay for human T-Cell-Factor with beta-catenin (TCF/b-cat) (AID 2282965); settings: HepG2 TCF/beta-catenin cis-reporter transcription, actives raise or lower the signal
How it was run: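 Cells of the HepG2 line carry transiently transfected reporter units whose promoters respond to endogenous factors. Twenty-four hours post-dosing, reporter mRNA induction is measured by fluorescent RT-PCR and capillary electrophoresis, with DMSO as baseline.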

[16] = ATG_TAL_CIS: Attagene CIS-FACTORIAL HepG2 Assay for human TAL Basal Promoter (AID 2282966); settings: HepG2 Attagene cis-factorial TAL promoter reporter; actives raise or lower the signal;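 note: background control endpoint measuring basal TAL promoter reporter mRNA not a specific factor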
How it was run: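 After 24 hours of chemical exposure, transfected HepG2 cells yielded RNA that was converted to 6-FAM-labelled, HpaI-digested reporter fragments for capillary electrophoresis. Values derive from bidirectional fitting against DMSO controls.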

[17] = ATG_RORE_CIS: Attagene CIS-FACTORIAL HepG2 Assay for human RAR-related Orphan Receptor Element (RORE) (AID 2282959); settings: HepG2 Attagene cis-factorial RORE reporter, mRNA; actives raise or lower the signal
How it was run: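 A 24-hour exposure of transfected HepG2 hepatoma cells precedes RNA isolation and reporter RT-PCR. Labeled products are digested with HpaI and resolved by capillary electrophoresis, with gain or loss of signal scored relative to DMSO.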

[18] = ATG_TA_CIS: Attagene CIS-FACTORIAL HepG2 Assay for human TA Basal Promoter (AID 2282964); settings: HepG2 Attagene CIS-factorial TA basal promoter reporter; actives raise or lower the signal
How it was run: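 Transfected HepG2, 24 h compound exposure; RNA → RT-PCR → FAM primer extension → HpaI cut → CE fluorescence. Gain/loss-of-signal fitted against DMSO negative control. Background-control readout.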

[19] = ATG_TGFb_CIS: Attagene CIS-FACTORIAL HepG2 Assay for human Transforming Growth Factor (TGF) (AID 2282967); settings: HepG2 Attagene CIS TGFb reporter, mRNA transcription; actives raise or lower the signal
How it was run: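 Readout: fluorescently labeled reporter cDNA fragments resolved by capillary electrophoresis after RT-PCR. Transfected HepG2 cells dosed for 24 h; endogenous TF activity at TGFB1-linked cis element; gain or loss fitted relative to DMSO.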

[20] = target: Hepatocyte nuclear factor 6 (Homo sapiens) (UniProt Q9UBC0); assay: ATG_HNF6_CIS: Attagene CIS-FACTORIAL HepG2 Assay for human Hepatocyte Nuclear Factor 6 (HNF6) (AID 2282952); settings: HepG2 Attagene cis-factorial HNF6 reporter transcription; actives raise or lower the signal
How it was run: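 Using cis-element reporters in HepG2 liver cells, the assay tracks endogenous factor-driven transcription 24 h post-dosing. Signal comes from 6-FAM-labelled, HpaI-digested RT-PCR fragments, with gain or loss scored against DMSO.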

Measured: AC50

Transcription factor Sp1 (Homo sapiens), sequence (P08047 whole entry, looked up, the tested form may be a part): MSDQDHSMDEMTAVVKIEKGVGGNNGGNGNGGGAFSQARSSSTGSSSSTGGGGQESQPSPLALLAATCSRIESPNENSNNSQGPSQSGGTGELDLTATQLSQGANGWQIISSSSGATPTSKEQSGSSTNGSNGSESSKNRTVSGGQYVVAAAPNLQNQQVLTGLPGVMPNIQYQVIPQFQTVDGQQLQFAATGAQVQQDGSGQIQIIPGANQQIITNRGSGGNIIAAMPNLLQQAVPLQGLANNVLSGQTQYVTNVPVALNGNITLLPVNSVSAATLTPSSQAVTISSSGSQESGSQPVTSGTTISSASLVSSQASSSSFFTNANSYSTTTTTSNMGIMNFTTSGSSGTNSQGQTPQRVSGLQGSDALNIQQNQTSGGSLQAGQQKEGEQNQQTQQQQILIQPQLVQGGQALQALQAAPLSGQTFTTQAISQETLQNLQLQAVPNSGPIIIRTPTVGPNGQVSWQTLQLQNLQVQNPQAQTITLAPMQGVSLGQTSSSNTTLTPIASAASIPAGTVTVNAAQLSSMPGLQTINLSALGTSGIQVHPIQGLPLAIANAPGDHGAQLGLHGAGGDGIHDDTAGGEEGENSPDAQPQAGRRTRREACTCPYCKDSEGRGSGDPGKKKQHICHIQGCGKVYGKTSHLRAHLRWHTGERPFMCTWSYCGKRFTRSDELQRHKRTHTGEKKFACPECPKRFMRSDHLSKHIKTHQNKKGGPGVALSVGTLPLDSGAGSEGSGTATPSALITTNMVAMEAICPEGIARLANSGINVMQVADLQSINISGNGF
Heat shock factor protein 1 (Homo sapiens), sequence (Q00613 whole entry, looked up, the tested form may be a part): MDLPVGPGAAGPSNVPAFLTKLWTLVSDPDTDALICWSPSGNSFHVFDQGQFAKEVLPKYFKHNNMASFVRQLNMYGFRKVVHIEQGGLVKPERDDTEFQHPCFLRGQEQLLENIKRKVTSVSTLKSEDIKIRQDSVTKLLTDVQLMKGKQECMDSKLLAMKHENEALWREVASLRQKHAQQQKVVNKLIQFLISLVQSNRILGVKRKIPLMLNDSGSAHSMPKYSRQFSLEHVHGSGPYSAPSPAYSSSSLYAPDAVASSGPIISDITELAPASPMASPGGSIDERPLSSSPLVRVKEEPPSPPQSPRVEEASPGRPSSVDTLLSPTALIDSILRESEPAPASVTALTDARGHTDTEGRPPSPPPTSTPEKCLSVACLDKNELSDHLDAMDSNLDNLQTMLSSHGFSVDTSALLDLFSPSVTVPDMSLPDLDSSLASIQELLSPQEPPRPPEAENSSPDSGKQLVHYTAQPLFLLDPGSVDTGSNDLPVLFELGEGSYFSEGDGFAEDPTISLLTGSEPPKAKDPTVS
Hypoxia-inducible factor 1-alpha (Homo sapiens), sequence (Q16665 whole entry, looked up): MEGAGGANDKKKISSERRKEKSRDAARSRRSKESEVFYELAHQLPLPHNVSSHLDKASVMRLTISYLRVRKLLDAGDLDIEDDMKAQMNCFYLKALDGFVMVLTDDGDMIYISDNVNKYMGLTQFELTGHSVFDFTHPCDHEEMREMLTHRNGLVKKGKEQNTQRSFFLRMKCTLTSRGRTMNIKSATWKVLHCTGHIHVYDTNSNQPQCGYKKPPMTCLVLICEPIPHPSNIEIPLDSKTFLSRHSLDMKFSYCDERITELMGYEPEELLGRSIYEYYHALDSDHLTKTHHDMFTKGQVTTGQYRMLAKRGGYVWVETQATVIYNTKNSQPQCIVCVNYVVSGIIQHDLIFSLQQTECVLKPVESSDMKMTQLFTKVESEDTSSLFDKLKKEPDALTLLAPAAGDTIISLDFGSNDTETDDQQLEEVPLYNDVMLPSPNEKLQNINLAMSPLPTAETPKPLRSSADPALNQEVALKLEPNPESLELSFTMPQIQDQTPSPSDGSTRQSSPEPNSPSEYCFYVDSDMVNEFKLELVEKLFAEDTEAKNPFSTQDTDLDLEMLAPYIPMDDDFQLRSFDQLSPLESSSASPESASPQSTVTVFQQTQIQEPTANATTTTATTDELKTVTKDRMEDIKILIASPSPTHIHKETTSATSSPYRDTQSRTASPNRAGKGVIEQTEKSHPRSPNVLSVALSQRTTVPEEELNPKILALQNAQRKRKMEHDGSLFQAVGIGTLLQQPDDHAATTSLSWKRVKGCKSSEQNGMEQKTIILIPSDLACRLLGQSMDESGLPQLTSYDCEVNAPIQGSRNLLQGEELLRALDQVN
Paired box protein Pax-6 (Homo sapiens), sequence (P26367 whole entry, looked up): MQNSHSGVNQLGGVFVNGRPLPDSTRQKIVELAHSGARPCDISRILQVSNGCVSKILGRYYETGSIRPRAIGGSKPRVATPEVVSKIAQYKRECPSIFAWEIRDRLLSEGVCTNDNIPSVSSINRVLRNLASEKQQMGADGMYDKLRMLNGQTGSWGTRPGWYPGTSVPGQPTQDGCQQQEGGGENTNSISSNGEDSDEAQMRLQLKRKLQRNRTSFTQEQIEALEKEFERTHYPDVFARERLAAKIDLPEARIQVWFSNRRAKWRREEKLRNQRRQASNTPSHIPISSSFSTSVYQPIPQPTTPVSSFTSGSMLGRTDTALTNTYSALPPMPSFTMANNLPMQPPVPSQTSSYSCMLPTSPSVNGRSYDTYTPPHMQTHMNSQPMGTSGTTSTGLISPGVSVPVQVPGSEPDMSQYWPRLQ
Signal transducer and activator of transcription 3 (Homo sapiens), sequence (P40763 whole entry, looked up, the tested form may be a part): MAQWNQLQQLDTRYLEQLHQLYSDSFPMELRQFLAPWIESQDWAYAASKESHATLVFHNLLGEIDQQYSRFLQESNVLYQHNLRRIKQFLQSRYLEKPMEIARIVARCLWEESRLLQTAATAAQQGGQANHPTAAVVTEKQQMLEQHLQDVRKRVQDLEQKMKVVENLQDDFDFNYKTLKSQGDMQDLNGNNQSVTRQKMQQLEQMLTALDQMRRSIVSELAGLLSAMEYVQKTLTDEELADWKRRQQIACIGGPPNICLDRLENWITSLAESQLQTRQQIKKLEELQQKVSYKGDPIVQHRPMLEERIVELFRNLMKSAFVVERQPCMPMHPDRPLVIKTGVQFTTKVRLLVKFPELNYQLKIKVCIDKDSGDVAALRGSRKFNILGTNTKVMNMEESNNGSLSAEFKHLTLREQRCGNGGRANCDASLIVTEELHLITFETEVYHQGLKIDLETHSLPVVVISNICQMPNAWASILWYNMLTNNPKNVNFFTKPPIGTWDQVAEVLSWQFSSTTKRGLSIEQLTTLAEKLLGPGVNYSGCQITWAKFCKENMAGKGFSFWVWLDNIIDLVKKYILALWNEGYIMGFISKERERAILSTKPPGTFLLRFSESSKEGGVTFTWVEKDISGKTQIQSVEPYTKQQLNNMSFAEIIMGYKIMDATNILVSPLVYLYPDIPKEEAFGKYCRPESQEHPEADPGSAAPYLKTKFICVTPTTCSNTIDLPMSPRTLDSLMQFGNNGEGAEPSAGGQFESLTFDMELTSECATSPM
Hepatocyte nuclear factor 6 (Homo sapiens), sequence (Q9UBC0 whole entry, looked up, the tested form may be a part): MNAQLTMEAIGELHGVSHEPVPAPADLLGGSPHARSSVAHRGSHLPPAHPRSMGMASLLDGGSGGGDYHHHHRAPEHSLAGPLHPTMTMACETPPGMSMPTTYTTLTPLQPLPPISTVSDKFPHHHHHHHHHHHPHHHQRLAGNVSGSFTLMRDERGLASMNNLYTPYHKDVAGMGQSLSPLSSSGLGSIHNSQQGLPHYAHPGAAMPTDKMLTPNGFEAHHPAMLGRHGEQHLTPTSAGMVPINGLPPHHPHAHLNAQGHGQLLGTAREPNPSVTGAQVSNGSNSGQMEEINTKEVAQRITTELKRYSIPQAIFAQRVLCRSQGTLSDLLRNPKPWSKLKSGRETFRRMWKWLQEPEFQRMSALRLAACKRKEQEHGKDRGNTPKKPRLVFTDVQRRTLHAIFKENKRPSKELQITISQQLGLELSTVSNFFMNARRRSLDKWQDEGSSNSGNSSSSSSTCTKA

COc1nn(C(=O)NS(=O)(=O)c2ccccc2OC(F)(F)F)c(=O)n1C
not listed: [17] | [18] | [19] | [20]
inactive: all other assays above

Cc1ccc(CCl)cc1
not listed: [8] | [20]
inactive: all other assays above

N#CCC#N
not listed: [5] | [8] | [15] | [16] | [20]
inactive: all other assays above

C[C@]12CC[C@@H](O)C[C@@H]1CC[C@@H]1[C@@H]2CC[C@]2(C)C(=O)CC[C@@H]12
active: [9] 6.91 µM
not listed: [4] | [7] | [10] | [15] | [19]
inactive: all other assays above

CCC[CH2][Sn]([Cl])([Cl])[CH2]CCC
active: [1] 1.99 µM | [4] 1.24 µM | [5] 0.818 µM | [6] 1.24 µM | [8] 1.46 µM | [9] 0.865 µM | [10] 0.0625 µM | [17] 0.584 µM | [11] 1.61 µM | [12] 0.966 µM | [13] 0.811 µM
inactive: [2] | [3] | [7] | [14] | [18] | [16] | [19]

COc1ccc([N+](=O)[O-])cc1O
not listed: [7] | [20]
inactive: all other assays above

CCOC(=O)c1ccccc1S(=O)(=O)NC(=O)Nc1nc(Cl)cc(OC)n1
active: [9] 5.49 µM
not listed: [16] | [20]
inactive: all other assays above

C=C(C)[C@@H]1CC=C(C=O)CC1
active: [6] 85.2 µM | [9] 9.25 µM
not listed: [7] | [8] | [15] | [19] | [20]
inactive: all other assays above

COP(=S)(OC)Oc1cc(Cl)c(I)cc1Cl
inactive: [2] | [3] | [10] | [14] | [18] | [16] | [19]
active: [1] 48.7 µM | [4] 33.4 µM | [5] 62.1 µM | [6] 37.5 µM | [8] 33.4 µM | [9] 8.06 µM | [17] 15 µM | [11] 33.4 µM | [12] 33.4 µM | [13] 37.3 µM | [15] 48.6 µM

CCCCCCCCCCCCCCC(Br)C(=O)O (stereo unspecified)
inactive: [1] | [9] | [11] | [13] | [14] | [15]
active: [2] 164 µM | [3] 183 µM | [4] 150 µM | [5] 154 µM | [6] 161 µM | [7] 100 µM | [8] 142 µM | [10] 42.2 µM | [17] 111 µM | [18] 110 µM | [16] 129 µM | [19] 162 µM

N#Cc1ccccc1N
active: [9] 39.4 µM
not listed: [8] | [20]
inactive: all other assays above

Clc1cc(C(Cl)(Cl)Cl)cnc1Cl
active: [1] 9.08 µM | [4] 9 µM | [6] 9.1 µM | [8] 8.8 µM | [9] 8.47 µM | [13] 17.5 µM | [15] 8.55 µM
not listed: [7] | [10] | [18] | [20]
inactive: all other assays above

O=C1c2ccccc2C(=O)C1C(=O)C(c1ccccc1)c1ccc(Cl)cc1 (stereo unspecified)
inactive: [2] | [4] | [18]
active: [1] 20 µM | [3] 88.4 µM | [6] 17.8 µM | [7] 9.73 µM | [8] 8.23 µM | [9] 1.51 µM | [17] 8.58 µM | [11] 7.35 µM | [12] 7.69 µM | [13] 9.14 µM | [14] 167 µM | [15] 12.2 µM | [16] 161 µM | [19] 8.18 µM

Cc1cc(-c2cc(C)c(N)c(C)c2)cc(C)c1N
active: [9] 26.5 µM
not listed: [19] | [20]
inactive: all other assays above

C#C[C@]1(O)CC[C@H]2[C@@H]3CCC4=CC(=O)CC[C@]4(C)[C@H]3CC[C@@]21C
not listed: [4] | [18]
inactive: all other assays above
